In PubChem BioAssay (Tox21):
Where “and” joins values, the source holds several entries; their conditions need not be identical. Equal entries are not always repeated. Inconclusive results are not listed. More than one record can exist for a structure, and the calls need not agree. Calls of active or inactive are those of the source. Unless noted, calls follow the shape of the dose curve; as a rule, active = well fitted curve in the direction sought with a large enough effect in the repeat runs; inconclusive = weak or mixed curves; inactive = no such curve, though single readings can be large; an effect the other way counts as inactive or inconclusive.

Legend:
[1] = Caspase-3/7 induction in CHO-K1 cells by small molecules, qHTS assay (AID 1346980); also: nearly all actives have a fitted effect of over 15% in size
Method in brief: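 Wild-type CHO-K1 cells exposed to compounds for 17hr at 37 C, 5% CO2. Caspase-3/7 activity then measured by Caspase-Glo 3/7 luminescence after 30min at room temperature.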

[2] = Caspase-3/7 induction in HepG2 cells by small molecules, qHTS cell viability counter screen (AID 1346981); also: nearly all actives have a fitted effect of over 30% in size; also: potency is read from the fitted curve at half-maximal effect
Method in brief: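 HepG2, WT, 2,000 cells/well; 5 hr pre-incubation 37 C/5% CO2; compound pin-transferred from DMSO; 16 hr exposure; CellTiter-Fluor, 1 hr; fluorescence read.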

[3] = target: Acetylcholinesterase (Homo sapiens) (UniProt P22303); assay: Acetylcholinesterase (AChE) small molecule antagonists: colormetric cell-based qHTS assay (AID 1347395; calls by dose curve; also: nearly all actives have a fitted effect of over 30% in size; also: potency is read from the fitted curve at half-maximal effect)
Acetylcholinesterase (Homo sapiens), sequence (P22303 whole entry, looked up): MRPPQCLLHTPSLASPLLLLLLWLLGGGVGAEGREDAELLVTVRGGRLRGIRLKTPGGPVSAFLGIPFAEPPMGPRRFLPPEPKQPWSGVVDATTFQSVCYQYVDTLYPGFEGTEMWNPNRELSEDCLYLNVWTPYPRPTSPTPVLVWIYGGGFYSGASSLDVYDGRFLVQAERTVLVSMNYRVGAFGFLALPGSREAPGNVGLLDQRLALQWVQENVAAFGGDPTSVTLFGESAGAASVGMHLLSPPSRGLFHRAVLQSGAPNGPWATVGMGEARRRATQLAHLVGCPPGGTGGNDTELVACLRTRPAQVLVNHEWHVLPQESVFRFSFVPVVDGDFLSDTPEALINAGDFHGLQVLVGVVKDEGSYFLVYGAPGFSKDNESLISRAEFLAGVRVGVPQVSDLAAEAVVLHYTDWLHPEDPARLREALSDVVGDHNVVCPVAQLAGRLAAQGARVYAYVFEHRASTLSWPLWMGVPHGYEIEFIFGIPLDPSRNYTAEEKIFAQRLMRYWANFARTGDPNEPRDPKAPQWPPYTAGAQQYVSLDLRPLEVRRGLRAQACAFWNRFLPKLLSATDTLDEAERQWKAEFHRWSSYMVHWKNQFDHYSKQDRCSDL
Method in brief: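 Colorimetric read-out: DTNB detects thiocholine released when cellular AChE in SH-SY5Y cells hydrolyses acetylthiocholine. Cells attached overnight, received compound for 30 min at 37 C, then substrate mix for 90 min at 37 C.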

[4] = target: Acetylcholinesterase (Homo sapiens) (UniProt P22303); assay: Acetylcholinesterase (AChE) small molecule antagonists: fluorescence cell-based qHTS assay (AID 1347398; calls by dose curve; also: nearly all actives have a fitted effect of over 50% in size); conditions: Potency: AChE activity; outcome: AChE activity
Method in brief: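 SH-SY5Y cells (2000/well), attached overnight, incubated with compound 30 min at 37 C. Acetylthiocholine plus Thiolite Green then added for 40 min at room temperature. Thiocholine fluorescence (Ex/Em 490/520 nm) reports cellular AChE activity.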

[5] = target: Acetylcholinesterase (Homo sapiens) (UniProt P22303); assay: Acetylcholinesterase (AChE) small molecule antagonists: enzyme-based qHTS assay with human liver microsomes (AID 1347399; calls by dose curve; also: nearly all actives have a fitted effect of over 60% in size); conditions: Potency: qHTS inhibition; outcome: qHTS inhibition
Method in brief: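 Recombinant human AChE (50 mU/mL in the enzyme mix) and human liver microsomes (0.25 mg/mL final) were preincubated with compound and NADPH (0.25 mg/mL final) for 30 min at 37 C. Acetylthiocholine/DTNB was then added; thiocholine was read colorimetrically after 10 min at room temperature.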

[6] = target: Voltage-gated inwardly rectifying potassium channel KCNH2 (Homo sapiens) (UniProt Q12809); assay: Human Ether-a-go-go-Related Gene (hERG) channel small molecule antagonists: fluorescence cell-based qHTS assay (AID 1671200);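 also: hERG-expressing U2OS cells given a thallium stimulus after FluxOR II dye loading; series mostly up to about 77 µM; nearly all actives have a fitted effect of over 50% in size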
Voltage-gated inwardly rectifying potassium channel KCNH2 (Homo sapiens), sequence (Q12809 whole entry, looked up): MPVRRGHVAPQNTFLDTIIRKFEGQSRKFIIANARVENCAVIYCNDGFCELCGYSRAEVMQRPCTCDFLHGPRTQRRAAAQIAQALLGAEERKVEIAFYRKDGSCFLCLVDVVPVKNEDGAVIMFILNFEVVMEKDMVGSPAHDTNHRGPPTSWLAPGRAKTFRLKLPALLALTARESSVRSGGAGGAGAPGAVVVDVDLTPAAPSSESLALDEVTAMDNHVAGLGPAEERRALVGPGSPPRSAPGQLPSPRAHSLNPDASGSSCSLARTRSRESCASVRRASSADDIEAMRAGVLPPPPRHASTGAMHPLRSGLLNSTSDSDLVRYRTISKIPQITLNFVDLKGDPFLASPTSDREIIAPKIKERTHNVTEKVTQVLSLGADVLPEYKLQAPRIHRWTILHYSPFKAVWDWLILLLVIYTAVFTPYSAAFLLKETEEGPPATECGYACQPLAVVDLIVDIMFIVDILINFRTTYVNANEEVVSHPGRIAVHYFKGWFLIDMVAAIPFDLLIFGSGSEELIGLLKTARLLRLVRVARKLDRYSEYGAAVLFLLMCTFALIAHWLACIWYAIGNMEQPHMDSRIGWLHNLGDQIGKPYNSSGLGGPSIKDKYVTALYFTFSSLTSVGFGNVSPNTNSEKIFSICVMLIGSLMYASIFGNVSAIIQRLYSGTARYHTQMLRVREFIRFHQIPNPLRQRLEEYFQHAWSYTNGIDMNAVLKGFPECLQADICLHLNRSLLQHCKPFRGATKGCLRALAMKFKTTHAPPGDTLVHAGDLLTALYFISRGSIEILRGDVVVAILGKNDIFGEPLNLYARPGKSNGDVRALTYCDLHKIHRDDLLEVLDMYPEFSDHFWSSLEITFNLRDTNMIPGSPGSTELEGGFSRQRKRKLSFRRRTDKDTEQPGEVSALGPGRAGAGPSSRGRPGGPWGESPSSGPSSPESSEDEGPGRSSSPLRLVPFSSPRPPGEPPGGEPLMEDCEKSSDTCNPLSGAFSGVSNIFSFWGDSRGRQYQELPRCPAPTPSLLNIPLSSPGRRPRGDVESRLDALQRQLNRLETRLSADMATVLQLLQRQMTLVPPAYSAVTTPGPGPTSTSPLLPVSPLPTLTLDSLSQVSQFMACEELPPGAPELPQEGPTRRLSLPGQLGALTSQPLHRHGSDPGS
Method in brief: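 Channel function was assessed by thallium flux. Cells seeded the previous day and kept at 37 C took up FluxOR II dye over 1 h in the dark at room temperature, then sat another 10 min before stimulation.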

[7] = Caspase-3/7 induction in CHO-K1 cells by small molecules, qHTS cell viability counter screen (AID 1346979); also: nearly all actives have a fitted effect of over 35% in size; also: potency is read from the fitted curve at half-maximal effect
Method in brief: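 Cells (CHO-K1, wild type) are plated at 1,500 per well and incubated 5hr. Test compounds in DMSO are then pinned in, followed by 16hr at 37C and 5% CO2. Viability is read by CellTiter-Fluor fluorescence after 1hr.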

[8] = target: Nuclear receptor subfamily 1 group I member 2 (Homo sapiens) (UniProt O75469); assay: Human pregnane X receptor (PXR) small molecule agonists, qHTS assay (AID 1346982); also: nearly all actives have a fitted effect of over 35% in size; also: potency is read from the fitted curve at half-maximal effect
Nuclear receptor subfamily 1 group I member 2 (Homo sapiens), sequence (O75469 whole entry, looked up): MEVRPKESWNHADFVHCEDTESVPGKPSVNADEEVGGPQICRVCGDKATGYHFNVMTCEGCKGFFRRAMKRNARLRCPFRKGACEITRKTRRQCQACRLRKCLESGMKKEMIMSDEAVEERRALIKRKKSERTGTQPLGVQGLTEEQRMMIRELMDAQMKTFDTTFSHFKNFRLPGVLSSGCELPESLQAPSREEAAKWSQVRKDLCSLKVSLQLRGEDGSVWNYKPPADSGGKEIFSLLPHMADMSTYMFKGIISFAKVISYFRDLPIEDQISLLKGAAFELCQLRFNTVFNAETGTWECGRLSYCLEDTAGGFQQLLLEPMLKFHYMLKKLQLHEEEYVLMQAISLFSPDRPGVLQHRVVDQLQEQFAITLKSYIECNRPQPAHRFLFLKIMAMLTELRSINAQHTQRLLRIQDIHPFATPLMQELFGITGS
Method in brief: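 Luciferase signal from ONE-Glo (30 min, room temperature) measured activation of hPXR-driven CYP3A4 reporter expression in PXR-Luc HepG2 cells treated with compounds for 24 hr at 37 C.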

[9] = target: Cytochrome P450 2D6 (Homo sapiens) (UniProt P10635); assay: Cytochrome P450 Family 2 Subfamily D Member 6 (CYP2D6) small molecule antagonists: luciferase reporter qHTS assay (AID 1671196); also: nearly all actives have a fitted effect of over 50% in size; also: potency is read from the fitted curve at half-maximal effect
Cytochrome P450 2D6 (Homo sapiens), sequence (P10635 whole entry, looked up): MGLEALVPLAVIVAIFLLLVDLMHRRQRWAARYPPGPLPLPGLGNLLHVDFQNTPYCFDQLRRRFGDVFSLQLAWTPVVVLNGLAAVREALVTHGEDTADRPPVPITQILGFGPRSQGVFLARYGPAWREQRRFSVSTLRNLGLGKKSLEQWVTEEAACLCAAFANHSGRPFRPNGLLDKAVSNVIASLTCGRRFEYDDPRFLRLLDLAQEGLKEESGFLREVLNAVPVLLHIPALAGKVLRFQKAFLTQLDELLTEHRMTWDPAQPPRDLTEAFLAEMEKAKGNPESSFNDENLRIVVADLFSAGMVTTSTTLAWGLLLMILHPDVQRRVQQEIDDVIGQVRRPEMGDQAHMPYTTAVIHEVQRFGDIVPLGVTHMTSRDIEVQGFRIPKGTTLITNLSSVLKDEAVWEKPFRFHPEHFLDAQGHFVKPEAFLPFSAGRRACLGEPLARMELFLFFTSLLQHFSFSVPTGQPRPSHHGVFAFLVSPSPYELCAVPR
Method in brief: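 Read-out is luminescence from luciferin formed by CYP2D6 turnover of a proluciferin substrate, recorded as relative luminescence units. Reactions ran 1 h at room temperature after NADPH regeneration solution was added.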

[10] = target: Cytochrome P450 2C19 (Homo sapiens) (UniProt P33261); assay: Cytochrome P450 Family 2 Subfamily C Member 19 (CYP2C19) small molecule antagonists: luciferase reporter qHTS assay (AID 1671197); also: nearly all actives have a fitted effect of over 65% in size; also: potency is read from the fitted curve at half-maximal effect
Cytochrome P450 2C19 (Homo sapiens), sequence (P33261 whole entry, looked up): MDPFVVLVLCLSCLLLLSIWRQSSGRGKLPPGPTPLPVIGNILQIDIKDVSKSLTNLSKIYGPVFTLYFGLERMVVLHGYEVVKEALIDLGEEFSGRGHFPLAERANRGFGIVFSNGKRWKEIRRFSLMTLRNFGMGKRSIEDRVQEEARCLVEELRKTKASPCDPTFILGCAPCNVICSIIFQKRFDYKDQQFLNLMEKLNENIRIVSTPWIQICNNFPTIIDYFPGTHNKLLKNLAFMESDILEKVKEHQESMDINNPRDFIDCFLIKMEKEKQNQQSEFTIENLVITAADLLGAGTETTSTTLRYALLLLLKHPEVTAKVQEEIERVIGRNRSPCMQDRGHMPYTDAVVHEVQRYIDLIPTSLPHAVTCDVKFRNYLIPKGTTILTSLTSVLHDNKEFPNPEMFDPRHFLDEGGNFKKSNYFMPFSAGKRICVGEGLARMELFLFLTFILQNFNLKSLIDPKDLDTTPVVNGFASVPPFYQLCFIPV
Method in brief: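 P450-Glo CYP2C19 system: enzyme-substrate mix with compound 10 min at room temperature, then NADPH regeneration solution, 1 h at 37C. Proluciferin-to-luciferin conversion detected by luminescence after 20 min with detection reagent; ketoconazole as positive control.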

[11] = target: Cytochrome P450 2C9 (Homo sapiens) (UniProt P11712); assay: Cytochrome P450 Family 2 Subfamily C Member 9 (CYP2C9) small molecule antagonists: luciferase reporter qHTS assay (AID 1671198); also: nearly all actives have a fitted effect of over 50% in size; also: potency is read from the fitted curve at half-maximal effect
Cytochrome P450 2C9 (Homo sapiens), sequence (P11712 whole entry, looked up): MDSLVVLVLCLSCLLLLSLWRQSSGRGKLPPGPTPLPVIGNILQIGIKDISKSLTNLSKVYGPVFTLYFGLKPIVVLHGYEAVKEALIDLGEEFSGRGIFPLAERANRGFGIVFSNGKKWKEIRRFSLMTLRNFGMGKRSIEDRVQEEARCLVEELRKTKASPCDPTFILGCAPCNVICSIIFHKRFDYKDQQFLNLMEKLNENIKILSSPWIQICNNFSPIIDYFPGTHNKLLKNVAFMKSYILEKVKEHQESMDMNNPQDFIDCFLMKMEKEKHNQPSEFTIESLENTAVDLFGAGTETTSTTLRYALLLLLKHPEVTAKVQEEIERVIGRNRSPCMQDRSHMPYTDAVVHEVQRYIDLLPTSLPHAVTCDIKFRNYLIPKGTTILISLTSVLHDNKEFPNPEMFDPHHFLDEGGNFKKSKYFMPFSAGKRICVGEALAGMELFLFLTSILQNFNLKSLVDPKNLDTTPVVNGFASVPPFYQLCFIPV
Method in brief: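 P450-Glo proluciferin substrate with CYP2C9 enzyme; 10 min RT preincubation, then NADPH regeneration 1 h at 37C; luciferin detection reagent 20 min RT, luminescence in relative luminescence units.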

[12] = target: Cytochrome P450 1A2 (Homo sapiens) (UniProt P05177); assay: Cytochrome P450 Family 1 Subfamily A Member 2 (CYP1A2) small molecule antagonists: luciferase reporter qHTS assay (AID 1671199); also: nearly all actives have a fitted effect of over 50% in size; also: potency is read from the fitted curve at half-maximal effect
Cytochrome P450 1A2 (Homo sapiens), sequence (P05177 whole entry, looked up): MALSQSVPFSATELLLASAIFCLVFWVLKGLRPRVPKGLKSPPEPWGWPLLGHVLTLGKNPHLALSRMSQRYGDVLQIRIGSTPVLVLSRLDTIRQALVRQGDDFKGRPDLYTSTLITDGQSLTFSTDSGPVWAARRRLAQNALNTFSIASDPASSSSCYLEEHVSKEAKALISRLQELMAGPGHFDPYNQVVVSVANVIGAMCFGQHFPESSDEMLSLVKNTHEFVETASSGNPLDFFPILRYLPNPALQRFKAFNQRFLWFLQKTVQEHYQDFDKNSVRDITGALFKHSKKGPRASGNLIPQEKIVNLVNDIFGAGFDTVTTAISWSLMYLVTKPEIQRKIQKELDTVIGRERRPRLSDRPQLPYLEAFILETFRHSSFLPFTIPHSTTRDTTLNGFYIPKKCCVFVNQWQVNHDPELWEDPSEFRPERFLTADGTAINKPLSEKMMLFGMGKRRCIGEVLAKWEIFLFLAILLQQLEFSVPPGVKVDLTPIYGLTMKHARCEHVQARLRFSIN
Method in brief: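 P450-Glo CYP1A2, 1536-well qHTS: enzyme/proluciferin substrate + cpd (DMSO), 10 min RT; NADPH regen, 1 h RT; detection reagent, 20 min; luminescence, RLU.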

[13] = target: Nuclear receptor subfamily 1 group I member 2 (Rattus norvegicus) (UniProt Q9R1A7); assay: Rat pregnane X receptor (rPXR) activation by small molecules, qHTS assay (AID 1346983); conditions: rPXR luciferase reporter cells, One-Glo luminescence, 24 h; stronger effect = higher value; also: nearly all actives have a fitted effect of over 20% in size
Nuclear receptor subfamily 1 group I member 2 (Rattus norvegicus), sequence (Q9R1A7 whole entry, looked up): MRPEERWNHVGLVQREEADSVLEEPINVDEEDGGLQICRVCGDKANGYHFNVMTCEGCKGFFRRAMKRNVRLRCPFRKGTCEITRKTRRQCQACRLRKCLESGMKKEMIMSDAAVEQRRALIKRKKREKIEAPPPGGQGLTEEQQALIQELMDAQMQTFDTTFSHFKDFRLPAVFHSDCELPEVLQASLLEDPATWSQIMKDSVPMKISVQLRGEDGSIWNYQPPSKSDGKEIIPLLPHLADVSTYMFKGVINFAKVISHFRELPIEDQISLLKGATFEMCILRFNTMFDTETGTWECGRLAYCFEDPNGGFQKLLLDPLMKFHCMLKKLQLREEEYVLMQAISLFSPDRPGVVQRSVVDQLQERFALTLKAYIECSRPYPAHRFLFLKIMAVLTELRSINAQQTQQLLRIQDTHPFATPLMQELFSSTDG
Method in brief: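 Cell-based rPXR activation assay: rPXR cells, 2,000 per well, rested 5hr at 37 C, then exposed to compounds in DMSO for 24 hr at 37 C. Luciferase activity read by One-Glo luminescence after 30 min at room temperature.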

[14] = target: Nuclear receptor subfamily 1 group I member 2 (Homo sapiens) (UniProt O75469); assay: CYP3A4 induction through human pregnane X receptor (PXR) by small molecules, qHTS assay (AID 1346984); also: nearly all actives have a fitted effect of over 40% in size
Method in brief: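 Luminescence readout: luciferase signal after One-Glo (30 min, room temperature), following 3 h at 37C with 3uM final Luciferin-IPA P450 substrate. Cells were DPX-2 (HepG2, PXR/CYP3A4-luc co-transfected) dosed for 24 h.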

[15] = target: Nuclear receptor subfamily 1 group I member 2 (Homo sapiens) (UniProt O75469); assay: Human pregnane X receptor (PXR) activation by small molecules, qHTS assay (AID 1346985); also: nearly all actives have a fitted effect of over 40% in size
Method in brief: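 DPX-2 cells (HepG2 co-transfected with a PXR response element and a CYP3A4-promoter luciferase construct) were seeded at 2,000 per well, rested 5 hr at 37C, then exposed to DMSO-dissolved compounds for 24 hr. Activation was read as luciferase luminescence.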

[16] = target: Acetylcholinesterase (Homo sapiens) (UniProt P22303); assay: Acetylcholinesterase (AChE) small molecule antagonists: enzyme-based qHTS assay (AID 1347397; calls by dose curve; also: nearly all actives have a fitted effect of over 55% in size); conditions: Potency: AChE enzyme activity inhibition; outcome: AChE enzyme activity inhibition
Method in brief: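 Recombinant human AChE (50 mU/mL) preincubated with compound 30 min at room temperature; acetylthiocholine plus DTNB then added, and thiocholine formation read colorimetrically after 10 min at room temperature. DMSO served as vehicle control.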

[17] = target: Cytochrome P450 3A4 (Homo sapiens) (UniProt P08684); assay: Cytochrome P450 Family 3 Subfamily A Member 4 (CYP3A4) small molecule antagonists: luciferase reporter qHTS assay (AID 1671201); also: nearly all actives have a fitted effect of over 50% in size; also: potency is read from the fitted curve at half-maximal effect
Method in brief: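 Compounds in DMSO were pin-transferred onto CYP3A4 enzyme-substrate mix and held 10 min at room temperature. NADPH regenerating solution started the reaction for 1 h; luciferin detection reagent stopped it, and luminescence was read after 20 min.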
% is scaled to controls: 0 for no effect and ±100 for the full control effect.

COc1ccc(CN2CCNCC2)c(OC)c1OC
inactive: outcome [1] | Potency [2] | Potency [3] | Potency [4] | Potency [5] | Potency [6]

CCc1cc(OC)c(C[C@H](C)N)cc1OC
active: Potency [9] 4.16 µM | Potency [12] 20.9 µM
inactive: Potency [7] | outcome [1] | Potency [2] | Potency [8] | Potency [10] | Potency [11] | Potency [6]

CCCN1CCC[C@@H]2Cc3nc(N)ncc3C[C@H]21
inactive: Potency [7] | outcome [1] | Potency [8] | max activation [13] -1.3% | Potency [14] | Potency [15] | Potency [16] | Potency [5] | Potency [10] | Potency [6] | Potency [17]
active: Potency [9] 11 µM

CN(CCO)CCO
inactive: Potency [7] | Potency [2] | Potency [8] | Potency [3] | Potency [16] | Potency [4] | Potency [5] | Potency [10] | Potency [11] | Potency [6] | Potency [17]

O=C1C2CC=CCC2C(=O)N1SC(Cl)(Cl)Cl (stereo not drawn)
inactive and 60.1 µM (active): Potency [2]
inactive: max activation [13] -17% | Potency [14] | Potency [15] | Potency [3] | Potency [16] | Potency [4] | Potency [5] | Potency [17]
active: Potency [7] 68.3 µM and 12 µM | Potency [9] 78.3 µM | Potency [10] 39.8 µM and 8.79 µM | Potency [11] 31.6 µM and 4.94 µM | Potency [12] 31.6 µM and 22.1 µM

BrCCc1ccccc1
inactive: Potency [7] | outcome [1] | Potency [2] | Potency [8] | Potency [16] | Potency [4] | Potency [5] | Potency [10] | Potency [11] | Potency [6] | Potency [17]

COC(=O)c1ccc(CBr)cc1
active: Potency [9] 64 µM | Potency [12] 36 µM
inactive: outcome [1] | Potency [2] | Potency [3] | Potency [16] | Potency [4] | Potency [5] | Potency [6]

O=S1(=O)OCCO1
inactive: Potency [7] | outcome [1] | Potency [2] | Potency [8] | Potency [3] | Potency [16] | Potency [4] | Potency [5] | Potency [9] | Potency [11] | Potency [6] | Potency [17]

ClCOCCl
inactive: Potency [7] | outcome [1] | Potency [2] | Potency [3] | Potency [4] | Potency [5] | Potency [9] | Potency [10] | Potency [11] | Potency [6] | Potency [17]

O=[N+]([O-])c1cccc(CCl)c1
inactive: Potency [7] | Potency [2] | Potency [6]

CCC1(c2ccccc2)CCC(=O)NC1=O (stereo not drawn)
active: Potency [10] 38.9 µM
inactive: Potency [7] | Potency [2] | Potency [8] | max activation [13] -0.631% | Potency [14] | Potency [3] | Potency [16] | Potency [4] | Potency [5] | Potency [9] | Potency [11] | Potency [12] | Potency [6] | Potency [17]

CC#Cc1cc(C)nc(Nc2ccccc2)n1
inactive: Potency [7] | outcome [1] | Potency [2] | Potency [16] | Potency [4] | Potency [5] | Potency [9] | Potency [6]
active: Potency [8] 30.6 µM | Potency [10] 35.5 µM | Potency [11] 35.5 µM | Potency [12] 1.59 µM | Potency [17] 63.2 µM

BrCc1ccc(Br)cc1
active: Potency [3] 71 µM
inactive: Potency [7] | outcome [1] | Potency [2] | Potency [8] | Potency [5] | Potency [17]
